The source of these data is PubChem BioAssay.

Inconclusive results are not listed. The source made the active and inactive calls.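 Rule for the calls, unless noted: active = normalized viability below 100% at a tested concentration; inactive = the rest.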

Assay [1] can be described thus: viability loss in pontine glioma line – cell-based, SU-DIPG-XVII, MIPE5.0, CellTiter-Glo, qHTS, dose response (AID 1347060; cut-off not given, nearly all actives have AC50 up to about 26 µM;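 for AC50: cells exposed to compound for 48 hours before viability readout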). The settings on record: CellTiter-Glo ATP luminescence.
A short description of assay [2]: viability loss in pontine glioma line – cell-based, SU-DIPG-XIII, MIPE5.0, CellTiter-Glo, qHTS, dose response (AID 1347064; cut-off not given, nearly all actives have AC50 up to about 23 µM;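 for AC50: cells exposed to compound for 48 hours before the viability read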). The settings on record: CellTiter-Glo ATP luminescence.
The nature of assay [3]: viability loss in pontine glioma line – cell-based, SU-DIPG-XXV, MIPE5.0, CellTiter-Glo, qHTS, dose response (AID 1347065; cut-off not given, nearly all actives have AC50 up to about 26 µM;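 note: cells exposed to compound for 48 hours before ATP readout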). The settings on record: CellTiter-Glo ATP luminescence.
Assay [4] can be described thus: JHH-DIPG-1 glioma cell viability, MIPE5.0 library, CellTiter-Glo luminescence, qHTS (AID 1347067; cut-off not given, nearly all actives have AC50 up to about 26 µM;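 note: cells exposed to compound for 48 hours before readout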). The settings on record: JHH-DIPG-1 glioma viability, CellTiter-Glo ATP luminescence.
Assay [5] is described as follows: viability loss with induced miR-34 in A549 – imaging, A549 dox-inducible miR-34, nuclei and caspase counts, primary screen (AID 1347080;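 active = compounds whose cell count with miR-34 switched on is under 0.7 times the count with it off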). The settings on record: A549 miR-34 inducible, Hoechst nuclei count, 48 h.
A short description of assay [6]: MELAS cybrid and Rieske KO viability enhancers – cell-based, MELAS cybrids, Rieske KO mouse fibroblasts, CellTiter-Glo, primary screen (AID 1508586;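 active = mean z-score across replicates of 1.96 or higher in either the MELAS or the Rieske mutant cell line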;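 note: z relative to plate mean and SD of compound and empty wells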). The settings on record: low glucose.
The nature of assay [7]: drug combination growth inhibition, ovarian cancer – cell-based, oncology-focused library, rucaparib conditional, profiling panel (AID 1508598). The settings on record: patient-derived ovarian cancer cells, CellTiter-Glo viability, 144 h, stronger effect = lower value.
Assay [8] in a line: growth inhibition of DIPG cells – cell-based, MIPE5.0 library, qHTS (AID 1347068; cut-off not given, nearly all actives have IC50 up to about 30 µM;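 for IC50: cells exposed to compound for 48 hours before viability readout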). The settings on record: SU-DIPG-XXV viability.

`Cc1nc2c(-c3cnc(N)nc3)nc(N3CCOCC3)nc2n1C(C)C`: the AC50 in assay [1] is 742 nM (active); in assay [2] it was 1050 nM (active); in assay [3], 332 nM (active); in assay [4], 742 nM (active). The fold change in assay [5] (stronger effect = lower value, cell number ratio, induced over uninduced) is 0.815 (inactive); in assay [5] (measured here: relative caspase fold change +Dox/-Dox) it was 0.682. For the same compound, the cell count in assay [5] (measured here: total cells with miR-34 induction, stronger effect = lower value) stood at 1980; in assay [5] (measured here: total cells without miR-34 induction), 2430. Further, the z-score in assay [6] (MELAS cybrid survival, CellTiter-Glo 48 h, stronger effect = higher value) was 5.52 (active); in assay [6] (Rieske KO mouse fibroblast survival, CellTiter-Glo 72 h), -0.403. For the same compound, the viability in assay [7] (at 0.000305 µM, OCI-C5x cells, with rucaparib 10 µM, 100% = cells with rucaparib alone) is 117% (inactive); in assay [7] (at 0.000305 µM, OCI-C5x cells, without rucaparib) it was 112% (inactive); in assay [7] (at 0.000305 µM, OCI-P5x cells, with rucaparib 20 µM, 100% = cells with rucaparib alone), 108% (inactive); in assay [7] (at 0.000305 µM, OCI-P5x cells, without rucaparib), 109% (inactive); in assay [7] (at 0.00122 µM, OCI-C5x cells, with rucaparib 10 µM, 100% = cells with rucaparib alone), 120% (inactive); in assay [7] (at 0.00122 µM, OCI-C5x cells, without rucaparib) it was 120% (inactive). The viability in assay [7] (at 0.00122 µM, OCI-P5x cells, with rucaparib 20 µM, 100% = cells with rucaparib alone) is 95.6% (active); in assay [7] (at 0.00122 µM, OCI-P5x cells, without rucaparib), 109% (inactive); in assay [7] (at 0.00488 µM, OCI-C5x cells, with rucaparib 10 µM, 100% = cells with rucaparib alone) it was 120% (inactive); in assay [7] (at 0.00488 µM, OCI-C5x cells, without rucaparib), 116% (inactive); in assay [7] (at 0.00488 µM, OCI-P5x cells, with rucaparib 20 µM, 100% = cells with rucaparib alone) it was 92.3% (active); in assay [7] (at 0.00488 µM, OCI-P5x cells, without rucaparib) it was 113% (inactive). Also, the viability was 111% (inactive) in assay [7] (at 0.0195 µM, OCI-C5x cells, with rucaparib 10 µM, 100% = cells with rucaparib alone); 114% (inactive) in assay [7] (at 0.0195 µM, OCI-C5x cells, without rucaparib); 90.3% (active) in assay [7] (at 0.0195 µM, OCI-P5x cells, with rucaparib 20 µM, 100% = cells with rucaparib alone); 108% (inactive) in assay [7] (at 0.0195 µM, OCI-P5x cells, without rucaparib); 98.8% (active) in assay [7] (at 0.0781 µM, OCI-C5x cells, with rucaparib 10 µM, 100% = cells with rucaparib alone); 116% (inactive) in assay [7] (at 0.0781 µM, OCI-C5x cells, without rucaparib). The viability in assay [7] (at 0.0781 µM, OCI-P5x cells, with rucaparib 20 µM, 100% = cells with rucaparib alone) was 77.8% (active); in assay [7] (at 0.0781 µM, OCI-P5x cells, without rucaparib) it was 97.3% (active); in assay [7] (at 0.313 µM, OCI-C5x cells, with rucaparib 10 µM, 100% = cells with rucaparib alone) it was 102% (inactive); in assay [7] (at 0.313 µM, OCI-C5x cells, without rucaparib) it was 103% (inactive); in assay [7] (at 0.313 µM, OCI-P5x cells, with rucaparib 20 µM, 100% = cells with rucaparib alone) it was 68.3% (active); in assay [7] (at 0.313 µM, OCI-P5x cells, without rucaparib) it was 76.9% (active). The viability in assay [7] (at 1.25 µM, OCI-C5x cells, with rucaparib 10 µM, 100% = cells with rucaparib alone) was 69.8% (active); in assay [7] (at 1.25 µM, OCI-C5x cells, without rucaparib), 54.3% (active); in assay [7] (at 1.25 µM, OCI-P5x cells, with rucaparib 20 µM, 100% = cells with rucaparib alone) it was 37.6% (active); in assay [7] (at 1.25 µM, OCI-P5x cells, without rucaparib), 34.8% (active); in assay [7] (at 5 µM, OCI-C5x cells, with rucaparib 10 µM, 100% = cells with rucaparib alone), 34.3% (active); in assay [7] (at 5 µM, OCI-C5x cells, without rucaparib), 32.9% (active). Also, the viability in assay [7] (at 5 µM, OCI-P5x cells, with rucaparib 20 µM, 100% = cells with rucaparib alone) was 13.7% (active); in assay [7] (at 5 µM, OCI-P5x cells, without rucaparib), 14.6% (active).
With `Cc1[nH]c2ccc(F)cc2c1-c1nc2c3cccnc3c3ncccc3c2[nH]1`, the values for the AC50 in assay [1], in assay [2] and in assay [3] were 6790 nM (active), 1350 nM (active) and 1910 nM (active), respectively. The IC50 in assay [8] is 2700 nM (active).
Take `Cc1cc(F)c(C(=O)Nc2cccc(-c3nncn3C(C)C)n2)cc1-n1cnc(C2CC2)c1`: the AC50 is 16600 nM (active) in assay [1], 18600 nM (active) in assay [2] and 18600 nM (active) in assay [3]. The IC50 in assay [8] was 18600 nM (active).
As to `CCOC(=O)[C@@]1(CCCCCCOc2ccc(Cl)cc2)CO1`, the compound was called inactive in assay [1], in assay [2], in assay [3] and in assay [8].
As for `COc1ncc(-c2ccc3c(Nc4cc(Oc5cc(F)cc(F)c5)cc(C(=O)O)c4)c(S(=O)(=O)NC4CC4)cnc3c2)c(OC)n1`, the call in assay [1], in assay [2], in assay [3] and in assay [8] was inactive.
For the compound `N#Cc1ccnc(N2C(=O)CC[C@H]2C(=O)N(c2cncc(F)c2)[C@H](C(=O)NC2CC(F)(F)C2)c2ccccc2Cl)c1`, the compound was classed as inactive in assay [1], in assay [2], in assay [3] and in assay [8].
`C[C@H]1COCCN1c1cc(C2(S(=O)(=O)C3CC3)CC2)nc(-c2ccc(NC(=S)NCCO)cc2)n1`: the figures for the AC50 in assay [1], in assay [2] and in assay [3] were 295 nM (active), 332 nM (active) and 26.3 nM (active), respectively. The IC50 in assay [8] was 4680 nM (active).
Consider `CC(=NNC(=O)c1cccc(S(=O)(=O)N2CCOCC2)c1)c1cc(Cl)ccc1O`, for which the AC50 was 8330 nM (active) in assay [1], 6610 nM (active) in assay [2] and 5900 nM (active) in assay [3]. Besides, the call in assay [8] was inactive.
With `OC[C@H]1O[C@@H](S[C@@H]2O[C@H](CO)[C@H](O)[C@H](n3cc(-c4cccc(F)c4)nn3)[C@H]2O)[C@H](O)[C@@H](n2cc(-c3cccc(F)c3)nn2)[C@H]1O`, the call in assay [1], in assay [2], in assay [3] and in assay [8] was inactive.
